Assay results taken from PubChem BioAssay (NCI).
“And” between values parts separate entries of the source, which are not always exact repeats. Identical values can stand only once. Compounds without any hit were thinned out: in the full panel of roughly 83,000, 20% have a hit.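 The endpoint reported here, percent growth, reads 100 for growth as untreated, 0 for no net growth and -100 for all cells dead.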 The source made the active and inactive calls. The calls were made as follows: active = growth percent below 10; inactive = the rest.

The compounds below were run on UACC-257 melanoma (assay: NCI-60 one-dose screen, 48 h (100 = growth as untreated, 0 = no growth, -100 = all killed)). Conditions: 10 µM unless noted.

| SMILES | growth |
| --- | --- |
| NS(=O)(=O)c1ccc(Nc2nc(N/N=C/c3cc(Br)c(O)c(Br)c3)nc(Nc3ccccc3)n2)cc1 | 97.4% (inactive) |
| COc1ccc2c(c1)C(Sc1ccc(Cl)cc1)c1c(nc(N)c(C#N)c1N)O2 (stereo unspecified) | 104% (inactive) |
| CS(=O)(=O)Nc1cccc(-n2c(COc3ccc(OC(F)(F)F)cc3)nc3ccccc32)c1 | 106% (inactive) and 109% (inactive) |
| OCCn1cc(-c2nc3ccc4[nH]ncc4c3c3c2CCCC3)cn1 | 58% (inactive) |
| Cn1cc(-c2cc(N)n3nc(-c4c[nH]c5ccc(F)cc45)cc3n2)c2cccnc21 | -87.3% (active) |
| COc1ccc2c(c1)N=c1c-2cc2c(O)[nH]c(=S)n2c1=O | 53.4% (inactive) |
| O=C(NN1C(=O)/C(=C/C=C/c2ccc([N+](=O)[O-])o2)SC1=S)c1ccncc1 | -86.7% (active) |
| Cn1cc(-c2cc(N)n3nc(-c4c[nH]c5ccccc45)cc3n2)c2cc(Br)ccc21 | -79.8% (active) |
| Cn1cc(-c2cc(N)n3nc(-c4c[nH]c5ccccc45)cc3n2)c2ccccc21 | -92% (active) |
| O=C1c2cccc3c(N4CCN(c5ccccc5)CC4)ccc(c23)C(=O)N1c1cccc(-c2nn(-c3ccccc3)cc2-c2nc3ccccc3s2)c1 | 113% (inactive) |
| O=C(c1ccc(O)cc1)C1[C@H](c2ccccc2Br)[C@@H](c2ccccc2)NC12C(=O)Nc1ccccc12 (stereo partly specified) | 45.8% (inactive) |
| COc1ccc(-c2cc(C(=O)N=Nc3c(O)[nH]c4ccc(Cl)cc34)c3ccccc3n2)cc1 | 106% (inactive) |
| CC(C)(C)OC(=O)N1CCC2(CC1)Oc1ccccc1[C@H]1CC(c3ccc(Br)cc3)=NN12 | 99.3% (inactive) |
| Cc1cc(C(NC(=O)CCCCCNc2cccc3c2C(=O)N(C2CCC(=O)CC2=O)C3=O)c2cccc(N(C)C)c2)c(O)c2ncccc12 (stereo unspecified) | 1.91% (active) |
| O=C(c1ccc(O)cc1)C1[C@H](c2ccc(Cl)cc2)[C@@H](c2ccccc2)NC12C(=O)Nc1ccc(Br)cc12 (stereo partly specified) | 65.9% (inactive) |
| Cc1ccc(C(=O)C[n+]2cccc3c4ccccc4ccc32)cc1 | 5.16% (active) |
| C#CCN(C)CCCOc1ccc(N(CC)C(=O)c2cc(C(C)C)c(O)cc2O)cc1Cl | -11.6% (active) |
| O=C(OCCOCCO)N(c1cccc(Br)c1)c1nc(SCCN2CCOCC2)nc2c1cnn2CC(Cl)c1ccc(Br)cc1 (stereo unspecified) | 2.33% (active) |
| COc1ccc(-c2nc3ccc(-c4nnc(SCC(=O)Nc5ccc(/C(C)=N\O)cc5)o4)cc3[nH]2)cc1 | 50.4% (inactive) |
| Clc1ccc2c(NCCNC34CC5CC(CC(C5)C3)C4)ccnc2c1 | -66.3% (active) |
| CCOc1ccc(-c2cc(-c3cc(C(C)C)c(O)cc3C)nn2-c2ccc(S(N)(=O)=O)cc2)cc1 | 46.8% (inactive) |
| Cc1ccc(N=Nc2c(N)nn3c(-c4cc5cc(Br)ccc5oc4=O)ccnc23)cc1 | 121% (inactive) |
| COc1ccc(SC2c3cc(OC)ccc3Oc3nc(N)c(C#N)c(N)c32)cc1 (stereo unspecified) | 120% (inactive) |
| O=C1Nc2ccc(F)cc2/C1=C/C(=O)c1cc2ccccc2oc1=O | 96.3% (inactive) |
| COc1ccc2[nH]cc(-c3cc(N)n4nc(-c5c[nH]c6ccccc56)cc4n3)c2c1 | -92.3% (active) |
| O=C1Nc2cc(-c3ccc(NS(=O)(=O)c4ccc(F)c(Cl)c4)cc3)ccc2/C1=C/c1ccc[nH]1 | 29.7% (inactive) |
| CCOC(=O)/C(F)=C/C1CC1C1CCN(C(=O)OC(C)(C)C)CC1 (stereo unspecified) | 111% (inactive) |
| CN1CCN(CCS(=O)(=O)Nc2cc(-c3ccc4ncnc(Nc5ccc(F)c(Cl)c5)c4c3)cnc2Cl)CC1 | 18.2% (inactive) |
| N#Cc1cc(-c2ccc3ncnc(N4CCc5cc(F)c(Cl)cc54)c3c2)cnc1N | 90.2% (inactive) |

These compounds were tested on M14 melanoma in the same assay as above. Conditions: 10 µM unless noted.

| SMILES | growth |
| --- | --- |
| O=c1ccc(Cn2c(C(F)(F)F)cc3c(Cl)ncnc32)c[nH]1 | -51.5% (active) |
| CC[C@]12C=CCN3CC[C@]4(C(=C(C(=O)OC)C1)Nc1cc(OC)c([C@@H]5[C@H]6O[C@H]6[C@@]6(CC)CC(C(=O)OC)=C7Nc8cc(O)ccc8[C@@]78CCN5[C@@H]68)cc14)[C@@H]32 | -28.4% (active) |
| COc1ccc2[nH]cc(-c3cc4nc(-c5cn(C)c6ncccc56)cc(N)n4n3)c2c1 | -49.5% (active) |
| COc1ccc2[nH]c(=O)cc(-n3ncc(C(=O)/C=C/c4cc(OC)c(OC)c(OC)c4)c3C)c2c1 | -48.3% (active) |
| COc1ccc(/C=C/c2nc3ccccc3n3c(-c4cccc([N+](=O)[O-])c4)nnc23)cc1 | -77.4% (active) |
| O=C(Nc1ccc(Cl)c(C(F)(F)F)c1)N1CCN(c2cc(-c3cn(-c4ccccc4)nc3-c3cccc(O)c3)ccn2)CC1 | -19.3% (active) |
| O=C1Nc2ccccc2/C1=C/C(=O)c1cc2ccccc2oc1=O | 101% (inactive) |
| CN1CCN(C(=O)Oc2cc3c(c4ccccc24)[C@H](CCl)CN3C(=O)c2cc3cc(OCCCN4CCC4)ccc3[nH]2)[C@H]2CSSC[C@H]21 | -75.2% (active) |
| NS(=O)(=O)c1ccc(Nc2nc(N/N=C/c3cc(Br)c(O)c(Br)c3)nc(Nc3ccccc3)n2)cc1 | 59.4% (inactive) |
| COc1ccc2c(c1)C(Sc1ccc(Cl)cc1)c1c(nc(N)c(C#N)c1N)O2 (stereo unspecified) | 66.4% (inactive) |
| CS(=O)(=O)Nc1cccc(-n2c(COc3ccc(OC(F)(F)F)cc3)nc3ccccc32)c1 | 114% (inactive) and 107% (inactive) |
| OCCn1cc(-c2nc3ccc4[nH]ncc4c3c3c2CCCC3)cn1 | 22.6% (inactive) |
| Cn1cc(-c2cc(N)n3nc(-c4c[nH]c5ccc(F)cc45)cc3n2)c2cccnc21 | -89.5% (active) |
| COc1ccc2c(c1)N=c1c-2cc2c(O)[nH]c(=S)n2c1=O | 40% (inactive) |
| O=C(NN1C(=O)/C(=C/C=C/c2ccc([N+](=O)[O-])o2)SC1=S)c1ccncc1 | -67.9% (active) |
| Cn1cc(-c2cc(N)n3nc(-c4c[nH]c5ccccc45)cc3n2)c2cc(Br)ccc21 | -65.7% (active) |
| Cn1cc(-c2cc(N)n3nc(-c4c[nH]c5ccccc45)cc3n2)c2ccccc21 | -81.5% (active) |
| O=C1c2cccc3c(N4CCN(c5ccccc5)CC4)ccc(c23)C(=O)N1c1cccc(-c2nn(-c3ccccc3)cc2-c2nc3ccccc3s2)c1 | 104% (inactive) |
| O=C(c1ccc(O)cc1)C1[C@H](c2ccccc2Br)[C@@H](c2ccccc2)NC12C(=O)Nc1ccccc12 (stereo partly specified) | 58.6% (inactive) |

| SMILES | growth |
| --- | --- |
| COc1ccc(-c2cc(C(=O)N=Nc3c(O)[nH]c4ccc(Cl)cc34)c3ccccc3n2)cc1 | 76.9% (inactive) |
| CC(C)(C)OC(=O)N1CCC2(CC1)Oc1ccccc1[C@H]1CC(c3ccc(Br)cc3)=NN12 | 87.3% (inactive) |
| Cc1cc(C(NC(=O)CCCCCNc2cccc3c2C(=O)N(C2CCC(=O)CC2=O)C3=O)c2cccc(N(C)C)c2)c(O)c2ncccc12 (stereo unspecified) | -26.5% (active) |
| O=C(c1ccc(O)cc1)C1[C@H](c2ccc(Cl)cc2)[C@@H](c2ccccc2)NC12C(=O)Nc1ccc(Br)cc12 (stereo partly specified) | -56.8% (active) |
| Cc1ccc(C(=O)C[n+]2cccc3c4ccccc4ccc32)cc1 | 17.6% (inactive) |
| C#CCN(C)CCCOc1ccc(N(CC)C(=O)c2cc(C(C)C)c(O)cc2O)cc1Cl | -45.8% (active) |
| O=C(OCCOCCO)N(c1cccc(Br)c1)c1nc(SCCN2CCOCC2)nc2c1cnn2CC(Cl)c1ccc(Br)cc1 (stereo unspecified) | -14.1% (active) |
| COc1ccc(-c2nc3ccc(-c4nnc(SCC(=O)Nc5ccc(/C(C)=N\O)cc5)o4)cc3[nH]2)cc1 | 28.5% (inactive) |
| Clc1ccc2c(NCCNC34CC5CC(CC(C5)C3)C4)ccnc2c1 | -83.5% (active) |
| CCOc1ccc(-c2cc(-c3cc(C(C)C)c(O)cc3C)nn2-c2ccc(S(N)(=O)=O)cc2)cc1 | 49.3% (inactive) |
| Cc1ccc(N=Nc2c(N)nn3c(-c4cc5cc(Br)ccc5oc4=O)ccnc23)cc1 | 65.1% (inactive) |
| COc1ccc(SC2c3cc(OC)ccc3Oc3nc(N)c(C#N)c(N)c32)cc1 (stereo unspecified) | 79.7% (inactive) |
| O=C1Nc2ccc(F)cc2/C1=C/C(=O)c1cc2ccccc2oc1=O | 89.1% (inactive) |
| COc1ccc2[nH]cc(-c3cc(N)n4nc(-c5c[nH]c6ccccc56)cc4n3)c2c1 | -58.6% (active) |
| O=C1Nc2cc(-c3ccc(NS(=O)(=O)c4ccc(F)c(Cl)c4)cc3)ccc2/C1=C/c1ccc[nH]1 | 48.4% (inactive) |
| CCOC(=O)/C(F)=C/C1CC1C1CCN(C(=O)OC(C)(C)C)CC1 (stereo unspecified) | 106% (inactive) |
| CN1CCN(CCS(=O)(=O)Nc2cc(-c3ccc4ncnc(Nc5ccc(F)c(Cl)c5)c4c3)cnc2Cl)CC1 | 20.9% (inactive) |
| N#Cc1cc(-c2ccc3ncnc(N4CCc5cc(F)c(Cl)cc54)c3c2)cnc1N | 36.8% (inactive) |
